From the supplement of paper PMC11732987, “Enantioselective OTUD7B fragment discovery through chemoproteomics screening and high-throughput optimisation” (Communications Chemistry, 2025)

Assays:
Test in all cases: log2 ratio of Biotin-Ahx-Ub-VS probe labelling (fragment/DMSO); higher = less target engagement (more negative = stronger competition), active = hit call of the paper (q ≤ 0.05, log2 ratio ≤ -1)
Conditions in all cases: compound concentration: 200 uM; treatment time: 3 h
USP42 = target: T1, USP42 (UniProt Q9H9J4)
T1 sequence (whole entry): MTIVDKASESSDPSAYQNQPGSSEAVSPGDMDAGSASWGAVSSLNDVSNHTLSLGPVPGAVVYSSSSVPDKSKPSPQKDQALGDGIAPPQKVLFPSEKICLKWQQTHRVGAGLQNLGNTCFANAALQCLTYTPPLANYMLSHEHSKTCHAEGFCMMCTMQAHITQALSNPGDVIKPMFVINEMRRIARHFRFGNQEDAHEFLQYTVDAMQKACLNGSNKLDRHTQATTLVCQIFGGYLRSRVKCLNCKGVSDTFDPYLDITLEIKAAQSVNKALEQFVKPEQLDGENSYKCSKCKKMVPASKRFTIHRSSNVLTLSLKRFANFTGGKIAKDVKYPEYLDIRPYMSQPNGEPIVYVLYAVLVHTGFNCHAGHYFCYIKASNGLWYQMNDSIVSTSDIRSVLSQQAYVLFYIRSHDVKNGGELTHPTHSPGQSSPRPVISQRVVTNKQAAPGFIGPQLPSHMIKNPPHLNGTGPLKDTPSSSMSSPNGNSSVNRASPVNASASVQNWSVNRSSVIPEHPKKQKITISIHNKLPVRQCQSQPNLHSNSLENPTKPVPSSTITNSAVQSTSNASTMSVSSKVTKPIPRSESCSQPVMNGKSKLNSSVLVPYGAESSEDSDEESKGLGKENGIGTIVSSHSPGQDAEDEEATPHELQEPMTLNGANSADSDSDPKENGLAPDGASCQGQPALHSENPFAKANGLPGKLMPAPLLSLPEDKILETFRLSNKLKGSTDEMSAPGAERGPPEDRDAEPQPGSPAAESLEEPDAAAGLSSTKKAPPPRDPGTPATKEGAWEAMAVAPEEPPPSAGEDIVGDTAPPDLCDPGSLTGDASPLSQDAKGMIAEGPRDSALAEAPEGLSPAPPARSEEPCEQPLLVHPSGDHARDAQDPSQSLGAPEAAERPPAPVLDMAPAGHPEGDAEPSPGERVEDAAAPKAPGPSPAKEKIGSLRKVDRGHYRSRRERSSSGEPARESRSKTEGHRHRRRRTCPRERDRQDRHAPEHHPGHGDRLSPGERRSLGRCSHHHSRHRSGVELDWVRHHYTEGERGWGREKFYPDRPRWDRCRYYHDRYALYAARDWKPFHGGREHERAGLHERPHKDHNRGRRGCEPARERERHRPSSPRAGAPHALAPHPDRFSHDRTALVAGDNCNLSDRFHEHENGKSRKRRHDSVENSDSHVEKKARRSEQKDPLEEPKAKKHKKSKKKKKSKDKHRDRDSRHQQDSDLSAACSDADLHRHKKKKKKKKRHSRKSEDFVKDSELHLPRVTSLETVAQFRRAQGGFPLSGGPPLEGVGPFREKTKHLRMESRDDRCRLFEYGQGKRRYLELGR
Method in brief: (§1)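 In triplicate, 495 µg of HEK293T lysate per sample was incubated with fragment at 200 µM or vehicle for 3 h. Biotin-Ahx-Ub-VS was then added to 0.5 µM final for 1 h, and labelled DUBs were captured with NeutrAvidin, digested with LysC and trypsin, and measured by diaPASEF LC-MS/MS. Data are average log2 fragment/vehicle ratios by unpaired t-test from global-median-normalised Spectronaut label-free quantities, restricted to proteins with ≥2 unique peptides.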

USP46 = USP46 (UniProt P62068)
Method in brief: as §1

USP47 = target: T2, USP47 (UniProt Q96K76)
T2 sequence (whole entry): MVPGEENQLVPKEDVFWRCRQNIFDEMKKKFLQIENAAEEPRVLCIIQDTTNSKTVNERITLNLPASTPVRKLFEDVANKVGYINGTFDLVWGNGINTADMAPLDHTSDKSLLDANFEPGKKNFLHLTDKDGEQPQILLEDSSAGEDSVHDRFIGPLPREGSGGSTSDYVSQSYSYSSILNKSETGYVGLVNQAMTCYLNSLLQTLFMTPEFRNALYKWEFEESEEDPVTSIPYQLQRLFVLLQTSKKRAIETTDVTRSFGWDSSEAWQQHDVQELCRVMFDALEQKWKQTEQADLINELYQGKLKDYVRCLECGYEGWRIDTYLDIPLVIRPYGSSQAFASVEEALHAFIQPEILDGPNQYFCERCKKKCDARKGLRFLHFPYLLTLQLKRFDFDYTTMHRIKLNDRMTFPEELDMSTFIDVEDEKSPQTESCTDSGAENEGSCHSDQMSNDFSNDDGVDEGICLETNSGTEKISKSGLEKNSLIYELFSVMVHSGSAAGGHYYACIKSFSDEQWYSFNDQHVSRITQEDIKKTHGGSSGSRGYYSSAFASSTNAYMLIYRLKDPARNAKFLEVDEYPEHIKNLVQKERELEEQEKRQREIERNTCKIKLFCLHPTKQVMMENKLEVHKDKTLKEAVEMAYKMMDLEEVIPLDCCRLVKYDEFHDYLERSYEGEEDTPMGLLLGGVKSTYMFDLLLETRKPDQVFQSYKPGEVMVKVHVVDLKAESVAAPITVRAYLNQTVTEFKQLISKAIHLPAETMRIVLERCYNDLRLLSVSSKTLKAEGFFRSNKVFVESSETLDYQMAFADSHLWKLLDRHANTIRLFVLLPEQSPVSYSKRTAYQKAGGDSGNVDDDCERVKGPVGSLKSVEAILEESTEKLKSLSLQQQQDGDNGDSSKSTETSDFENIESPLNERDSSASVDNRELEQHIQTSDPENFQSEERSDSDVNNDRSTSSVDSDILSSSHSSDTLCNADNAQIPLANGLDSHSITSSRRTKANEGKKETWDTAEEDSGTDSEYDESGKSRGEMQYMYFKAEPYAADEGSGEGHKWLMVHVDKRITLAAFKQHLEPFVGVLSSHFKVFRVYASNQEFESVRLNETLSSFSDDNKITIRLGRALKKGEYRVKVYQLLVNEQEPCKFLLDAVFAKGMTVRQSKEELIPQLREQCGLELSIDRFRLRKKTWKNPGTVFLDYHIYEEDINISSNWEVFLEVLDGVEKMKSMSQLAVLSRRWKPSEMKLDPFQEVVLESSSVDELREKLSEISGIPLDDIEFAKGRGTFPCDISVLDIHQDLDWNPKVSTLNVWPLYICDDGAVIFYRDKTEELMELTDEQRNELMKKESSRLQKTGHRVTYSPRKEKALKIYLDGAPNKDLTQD
Method in brief: as §1

USP48 = target: T3, USP48 (UniProt Q86UV5)
T3 sequence (whole entry): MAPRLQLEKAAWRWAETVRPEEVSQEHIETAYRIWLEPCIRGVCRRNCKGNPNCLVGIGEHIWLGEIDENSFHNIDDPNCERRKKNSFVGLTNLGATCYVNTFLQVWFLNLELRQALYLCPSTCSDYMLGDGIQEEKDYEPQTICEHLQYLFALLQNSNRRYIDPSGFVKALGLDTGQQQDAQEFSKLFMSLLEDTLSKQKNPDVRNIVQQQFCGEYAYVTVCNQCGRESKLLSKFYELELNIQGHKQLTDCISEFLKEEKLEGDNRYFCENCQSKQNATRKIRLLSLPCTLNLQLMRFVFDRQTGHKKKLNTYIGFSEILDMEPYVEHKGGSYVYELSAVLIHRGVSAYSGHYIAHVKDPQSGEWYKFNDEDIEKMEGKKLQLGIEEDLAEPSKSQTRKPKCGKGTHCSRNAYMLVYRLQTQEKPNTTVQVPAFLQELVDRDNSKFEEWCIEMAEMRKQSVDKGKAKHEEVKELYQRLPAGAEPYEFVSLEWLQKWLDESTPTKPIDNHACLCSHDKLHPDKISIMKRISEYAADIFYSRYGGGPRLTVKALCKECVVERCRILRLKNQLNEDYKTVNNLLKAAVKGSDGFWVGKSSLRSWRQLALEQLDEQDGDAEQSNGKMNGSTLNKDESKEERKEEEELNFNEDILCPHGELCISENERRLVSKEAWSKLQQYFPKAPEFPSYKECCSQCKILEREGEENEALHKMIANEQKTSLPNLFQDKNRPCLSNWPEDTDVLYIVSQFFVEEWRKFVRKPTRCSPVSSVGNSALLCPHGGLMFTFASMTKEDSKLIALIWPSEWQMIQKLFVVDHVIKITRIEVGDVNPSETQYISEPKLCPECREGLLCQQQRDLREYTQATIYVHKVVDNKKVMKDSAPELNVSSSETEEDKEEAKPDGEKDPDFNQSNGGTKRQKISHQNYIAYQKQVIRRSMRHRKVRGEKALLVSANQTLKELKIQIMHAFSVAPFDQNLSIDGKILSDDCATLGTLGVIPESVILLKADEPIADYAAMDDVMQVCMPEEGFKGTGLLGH
Method in brief: as §1

USP5 = target: T4, USP5 (UniProt P45974)
T4 sequence (whole entry): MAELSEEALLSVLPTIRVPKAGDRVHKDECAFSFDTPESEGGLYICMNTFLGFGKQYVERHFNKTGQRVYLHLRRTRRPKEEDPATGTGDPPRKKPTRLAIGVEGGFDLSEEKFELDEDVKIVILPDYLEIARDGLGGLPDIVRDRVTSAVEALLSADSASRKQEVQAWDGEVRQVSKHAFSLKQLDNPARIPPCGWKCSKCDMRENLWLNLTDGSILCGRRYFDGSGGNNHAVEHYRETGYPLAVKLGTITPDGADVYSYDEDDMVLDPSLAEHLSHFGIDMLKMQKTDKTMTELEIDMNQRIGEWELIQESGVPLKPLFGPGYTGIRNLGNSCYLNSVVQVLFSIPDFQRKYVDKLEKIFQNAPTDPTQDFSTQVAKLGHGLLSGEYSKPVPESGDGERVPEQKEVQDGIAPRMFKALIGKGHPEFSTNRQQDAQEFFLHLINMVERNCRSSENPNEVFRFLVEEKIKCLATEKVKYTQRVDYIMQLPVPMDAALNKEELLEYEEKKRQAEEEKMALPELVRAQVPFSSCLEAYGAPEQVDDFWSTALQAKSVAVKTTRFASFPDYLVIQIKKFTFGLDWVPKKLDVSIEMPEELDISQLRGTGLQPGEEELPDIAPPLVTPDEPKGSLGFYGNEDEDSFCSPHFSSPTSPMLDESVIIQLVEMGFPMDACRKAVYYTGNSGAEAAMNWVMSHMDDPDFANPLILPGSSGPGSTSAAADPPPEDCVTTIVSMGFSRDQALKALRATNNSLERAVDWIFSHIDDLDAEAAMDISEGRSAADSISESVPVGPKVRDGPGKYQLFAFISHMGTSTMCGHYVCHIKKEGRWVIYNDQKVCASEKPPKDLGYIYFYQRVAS
Method in brief: as §1

USP54 = USP54 (UniProt Q70EL1)
Method in brief: as §1

USP7 = USP7 (UniProt Q93009)
Method in brief: as §1

USP8 = target: T5, USP8 (UniProt P40818)
T5 sequence (whole entry): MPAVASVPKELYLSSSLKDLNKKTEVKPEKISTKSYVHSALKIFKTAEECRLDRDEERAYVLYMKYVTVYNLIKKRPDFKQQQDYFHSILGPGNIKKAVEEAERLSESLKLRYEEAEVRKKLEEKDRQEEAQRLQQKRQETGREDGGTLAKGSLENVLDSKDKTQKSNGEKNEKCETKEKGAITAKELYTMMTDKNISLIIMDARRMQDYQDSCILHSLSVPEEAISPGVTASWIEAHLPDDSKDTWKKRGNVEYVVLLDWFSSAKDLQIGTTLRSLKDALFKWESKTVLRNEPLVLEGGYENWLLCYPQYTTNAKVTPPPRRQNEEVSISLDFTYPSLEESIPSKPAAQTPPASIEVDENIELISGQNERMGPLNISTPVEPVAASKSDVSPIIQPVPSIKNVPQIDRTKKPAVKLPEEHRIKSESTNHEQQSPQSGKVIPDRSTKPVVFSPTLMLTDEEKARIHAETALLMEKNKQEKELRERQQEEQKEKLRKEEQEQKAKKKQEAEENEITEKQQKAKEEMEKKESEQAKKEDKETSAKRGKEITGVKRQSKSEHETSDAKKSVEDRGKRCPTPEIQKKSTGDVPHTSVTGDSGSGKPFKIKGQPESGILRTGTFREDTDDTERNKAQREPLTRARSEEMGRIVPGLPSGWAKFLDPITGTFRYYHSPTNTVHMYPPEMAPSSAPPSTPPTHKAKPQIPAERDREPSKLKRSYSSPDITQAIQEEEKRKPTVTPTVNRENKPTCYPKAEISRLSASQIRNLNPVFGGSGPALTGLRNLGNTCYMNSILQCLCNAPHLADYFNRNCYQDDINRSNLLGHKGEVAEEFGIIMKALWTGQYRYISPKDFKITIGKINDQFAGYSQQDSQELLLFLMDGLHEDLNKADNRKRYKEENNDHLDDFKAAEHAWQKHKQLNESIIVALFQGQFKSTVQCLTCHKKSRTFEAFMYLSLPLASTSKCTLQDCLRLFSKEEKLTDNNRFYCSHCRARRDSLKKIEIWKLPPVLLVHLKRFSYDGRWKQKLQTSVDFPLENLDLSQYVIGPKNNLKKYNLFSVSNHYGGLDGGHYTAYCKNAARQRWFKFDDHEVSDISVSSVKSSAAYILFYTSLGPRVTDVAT
Method in brief: as §1

Measured: log2 ratio of Biotin-Ahx-Ub-VS probe labelling

Chain of USP7 (Q93009 whole entry, looked up): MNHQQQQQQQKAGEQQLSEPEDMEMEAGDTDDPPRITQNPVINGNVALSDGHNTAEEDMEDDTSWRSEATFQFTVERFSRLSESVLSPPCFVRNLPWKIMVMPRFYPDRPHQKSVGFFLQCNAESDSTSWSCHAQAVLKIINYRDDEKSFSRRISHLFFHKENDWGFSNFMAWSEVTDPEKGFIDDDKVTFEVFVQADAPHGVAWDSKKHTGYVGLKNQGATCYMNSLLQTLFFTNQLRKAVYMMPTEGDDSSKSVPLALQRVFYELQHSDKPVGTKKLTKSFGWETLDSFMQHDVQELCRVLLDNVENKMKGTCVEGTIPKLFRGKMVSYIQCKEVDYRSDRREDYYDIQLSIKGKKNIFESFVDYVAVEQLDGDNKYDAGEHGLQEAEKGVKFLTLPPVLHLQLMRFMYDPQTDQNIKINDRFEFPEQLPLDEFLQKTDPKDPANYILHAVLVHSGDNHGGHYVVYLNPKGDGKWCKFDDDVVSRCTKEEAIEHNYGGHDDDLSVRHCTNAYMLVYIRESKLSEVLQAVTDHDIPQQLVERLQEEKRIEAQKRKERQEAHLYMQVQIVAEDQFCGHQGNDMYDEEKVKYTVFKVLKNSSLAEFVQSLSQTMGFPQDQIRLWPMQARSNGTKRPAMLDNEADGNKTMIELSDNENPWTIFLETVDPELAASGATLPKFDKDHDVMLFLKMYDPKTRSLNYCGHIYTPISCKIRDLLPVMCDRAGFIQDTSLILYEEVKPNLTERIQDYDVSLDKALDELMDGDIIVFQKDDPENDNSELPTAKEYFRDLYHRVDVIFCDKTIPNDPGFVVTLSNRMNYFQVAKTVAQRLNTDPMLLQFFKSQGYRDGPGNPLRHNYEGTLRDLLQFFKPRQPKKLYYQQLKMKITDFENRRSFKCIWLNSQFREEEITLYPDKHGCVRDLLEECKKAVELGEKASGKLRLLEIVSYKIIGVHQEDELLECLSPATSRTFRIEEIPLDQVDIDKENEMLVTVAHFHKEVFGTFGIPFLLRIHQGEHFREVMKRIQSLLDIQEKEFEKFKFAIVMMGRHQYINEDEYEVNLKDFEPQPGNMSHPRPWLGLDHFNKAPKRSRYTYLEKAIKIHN
Chain of USP46 (P62068 whole entry): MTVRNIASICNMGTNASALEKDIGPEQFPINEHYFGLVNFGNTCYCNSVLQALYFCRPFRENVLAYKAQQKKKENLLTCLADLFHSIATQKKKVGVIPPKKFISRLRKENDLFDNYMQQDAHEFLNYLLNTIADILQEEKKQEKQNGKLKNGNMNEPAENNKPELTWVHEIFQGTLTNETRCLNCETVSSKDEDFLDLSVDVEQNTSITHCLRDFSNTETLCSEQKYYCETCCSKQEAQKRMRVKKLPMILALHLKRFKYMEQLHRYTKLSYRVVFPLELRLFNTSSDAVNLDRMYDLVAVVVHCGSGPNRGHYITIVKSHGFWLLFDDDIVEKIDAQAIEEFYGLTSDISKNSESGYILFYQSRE
Chain of USP54 (Q70EL1 whole entry): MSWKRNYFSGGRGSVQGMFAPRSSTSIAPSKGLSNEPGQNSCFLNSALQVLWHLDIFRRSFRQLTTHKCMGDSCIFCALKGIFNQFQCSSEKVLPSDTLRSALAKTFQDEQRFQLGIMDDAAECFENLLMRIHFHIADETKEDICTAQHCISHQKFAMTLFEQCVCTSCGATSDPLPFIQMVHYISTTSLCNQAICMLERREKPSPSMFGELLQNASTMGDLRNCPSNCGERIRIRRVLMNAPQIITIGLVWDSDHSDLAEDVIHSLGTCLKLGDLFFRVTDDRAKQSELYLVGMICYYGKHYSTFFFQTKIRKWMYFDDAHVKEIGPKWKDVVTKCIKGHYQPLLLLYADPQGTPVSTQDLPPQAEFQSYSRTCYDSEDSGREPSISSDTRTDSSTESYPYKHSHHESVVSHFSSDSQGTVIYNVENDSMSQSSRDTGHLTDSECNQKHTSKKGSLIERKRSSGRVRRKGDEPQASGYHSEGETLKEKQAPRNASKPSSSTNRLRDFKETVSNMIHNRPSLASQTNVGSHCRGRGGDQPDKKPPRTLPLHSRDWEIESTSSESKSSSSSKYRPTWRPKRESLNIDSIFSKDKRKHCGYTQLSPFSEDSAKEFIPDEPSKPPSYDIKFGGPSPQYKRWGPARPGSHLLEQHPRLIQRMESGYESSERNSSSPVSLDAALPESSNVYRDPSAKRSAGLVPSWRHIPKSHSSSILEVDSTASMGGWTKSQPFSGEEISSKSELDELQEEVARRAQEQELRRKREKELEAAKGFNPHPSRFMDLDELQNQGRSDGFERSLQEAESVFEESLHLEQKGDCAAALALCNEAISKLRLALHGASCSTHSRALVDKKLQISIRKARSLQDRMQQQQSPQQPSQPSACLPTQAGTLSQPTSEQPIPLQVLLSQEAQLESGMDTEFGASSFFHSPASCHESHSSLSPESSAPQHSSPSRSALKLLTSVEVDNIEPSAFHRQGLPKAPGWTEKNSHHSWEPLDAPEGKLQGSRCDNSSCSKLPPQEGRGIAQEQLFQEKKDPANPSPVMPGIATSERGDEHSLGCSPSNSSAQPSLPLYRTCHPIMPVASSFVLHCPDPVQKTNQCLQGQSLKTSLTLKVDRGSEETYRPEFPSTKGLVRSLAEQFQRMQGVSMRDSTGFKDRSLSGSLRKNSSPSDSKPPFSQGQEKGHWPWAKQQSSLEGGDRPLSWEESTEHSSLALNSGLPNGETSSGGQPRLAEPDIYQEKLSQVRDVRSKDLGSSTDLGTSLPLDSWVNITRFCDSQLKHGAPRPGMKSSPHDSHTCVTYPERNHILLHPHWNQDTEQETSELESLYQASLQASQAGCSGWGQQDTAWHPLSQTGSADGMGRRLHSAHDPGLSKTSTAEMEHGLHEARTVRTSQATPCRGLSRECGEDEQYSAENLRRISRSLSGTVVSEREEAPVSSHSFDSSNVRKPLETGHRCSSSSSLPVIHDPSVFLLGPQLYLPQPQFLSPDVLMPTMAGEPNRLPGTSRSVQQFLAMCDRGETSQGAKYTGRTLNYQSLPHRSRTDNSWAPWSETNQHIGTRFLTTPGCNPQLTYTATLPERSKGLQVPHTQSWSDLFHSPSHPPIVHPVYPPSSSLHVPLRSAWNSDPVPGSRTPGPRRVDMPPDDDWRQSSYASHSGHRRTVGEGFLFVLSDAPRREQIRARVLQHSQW

O=C(CCl)Nc1nc(-c2cccs2)cs1
inactive: USP42 0.598 | USP46 -0.255 | USP47 -0.799 | USP48 -0.537 | USP5 0.0914 | USP54 0.00682 | USP7 -0.679 | USP8 0.0395
